Data reported in the supplement of paper PMC6992640.

Key:
[1] = test system: HCI01 (cells of a triple-negative basal-like breast cancer xenograft); assay: cell viability of combination (% of vehicle); higher = less cytotoxic; conditions: 1 µM; 72 h; partner dose: 10 nM
Method: (§1)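 PDX cells were treated for 72 h with each drug at 1 µM plus carfilzomib (10 nM; 100 nM for WHIM2). Luciferase viability is expressed as percent of vehicle.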

[2] = test system: UCD52 (cells of a triple-negative basal-like breast cancer xenograft); assay: as above; conditions: 1 µM; 72 h; partner dose: 10 nM
Method: as §1

| SMILES | cell viability of combination [1] | cell viability of combination [2] |
| --- | --- | --- |
| Nc1ccn(C2OC(CO)C(O)C2O)c(=O)n1 (stereo not given) [Cytarabine] + CC(C)C[C@H](NC(=O)[C@H](CCc1ccccc1)NC(=O)CN1CCOCC1)C(=O)N[C@@H](Cc1ccccc1)C(=O)N[C@@H](CC(C)C)C(=O)[C@@]1(C)CO1 [Carfilzomib] | 57.8 | 68.3 |
| CC(C)(C)NC(=O)C1CC2CCCCC2CN1CC(O)C(Cc1ccccc1)NC(=O)C(CC(N)=O)NC(=O)c1ccc2ccccc2n1.CS(=O)(=O)O (stereo not given) [Saquinavir mesylate] + CC(C)C[C@H](NC(=O)[C@H](CCc1ccccc1)NC(=O)CN1CCOCC1)C(=O)N[C@@H](Cc1ccccc1)C(=O)N[C@@H](CC(C)C)C(=O)[C@@]1(C)CO1 [Carfilzomib] | 79.5 | 60.2 |
| COCCOC(=O)C1=C(C)NC(C)=C(C(=O)OCC=Cc2ccccc2)C1c1cccc([N+](=O)[O-])c1 (stereo not given) [Cilnidipine] + CC(C)C[C@H](NC(=O)[C@H](CCc1ccccc1)NC(=O)CN1CCOCC1)C(=O)N[C@@H](Cc1ccccc1)C(=O)N[C@@H](CC(C)C)C(=O)[C@@]1(C)CO1 [Carfilzomib] | 104 | 63.2 |
| CC(C)c1nc(CN(C)C(=O)NC(C(=O)NC(Cc2ccccc2)CC(O)C(Cc2ccccc2)NC(=O)OCc2cncs2)C(C)C)cs1 (stereo not given) [Ritonavir] + CC(C)C[C@H](NC(=O)[C@H](CCc1ccccc1)NC(=O)CN1CCOCC1)C(=O)N[C@@H](Cc1ccccc1)C(=O)N[C@@H](CC(C)C)C(=O)[C@@]1(C)CO1 [Carfilzomib] | 73 | 65.6 |
| Cl.Fc1ccc(C2CCNCC2COc2ccc3c(c2)OCO3)cc1 (stereo not given) [Paroxetine HCl] + CC(C)C[C@H](NC(=O)[C@H](CCc1ccccc1)NC(=O)CN1CCOCC1)C(=O)N[C@@H](Cc1ccccc1)C(=O)N[C@@H](CC(C)C)C(=O)[C@@]1(C)CO1 [Carfilzomib] | 90.8 | 54.7 |
| Cc1cc(-n2c(=O)[nH]c(=O)n(C)c2=O)ccc1Oc1ccc(SC(F)(F)F)cc1 [Toltrazuril] + CC(C)C[C@H](NC(=O)[C@H](CCc1ccccc1)NC(=O)CN1CCOCC1)C(=O)N[C@@H](Cc1ccccc1)C(=O)N[C@@H](CC(C)C)C(=O)[C@@]1(C)CO1 [Carfilzomib] | 76.4 | 61 |
| CCN(CC)CCNC(=O)c1c(C)[nH]c(C=C2C(=O)Nc3ccc(F)cc32)c1C.O=C(O)CC(O)C(=O)O [Sunitinib malate] + CC(C)C[C@H](NC(=O)[C@H](CCc1ccccc1)NC(=O)CN1CCOCC1)C(=O)N[C@@H](Cc1ccccc1)C(=O)N[C@@H](CC(C)C)C(=O)[C@@]1(C)CO1 [Carfilzomib] | 67.2 | 61.5 |
| O=C(NC1CCN(CCCCC2(C(=O)NCC(F)(F)F)c3ccccc3-c3ccccc32)CC1)c1ccccc1-c1ccc(C(F)(F)F)cc1 [Lomitapide] + CC(C)C[C@H](NC(=O)[C@H](CCc1ccccc1)NC(=O)CN1CCOCC1)C(=O)N[C@@H](Cc1ccccc1)C(=O)N[C@@H](CC(C)C)C(=O)[C@@]1(C)CO1 [Carfilzomib] | 84.9 | 38.9 |
| CCc1oc2ccccc2c1C(=O)c1cc(Br)c(O)c(Br)c1 [Benzbromarone] + CC(C)C[C@H](NC(=O)[C@H](CCc1ccccc1)NC(=O)CN1CCOCC1)C(=O)N[C@@H](Cc1ccccc1)C(=O)N[C@@H](CC(C)C)C(=O)[C@@]1(C)CO1 [Carfilzomib] | 84.6 | 63.1 |
| C1=C\COCc2cc(ccc2OCCN2CCCC2)Nc2nccc(n2)-c2cccc(c2)COC/1 [Pacritinib] + CC(C)C[C@H](NC(=O)[C@H](CCc1ccccc1)NC(=O)CN1CCOCC1)C(=O)N[C@@H](Cc1ccccc1)C(=O)N[C@@H](CC(C)C)C(=O)[C@@]1(C)CO1 [Carfilzomib] | 58.2 | 57.9 |
| CN(C)c1ccc(C(=C2C=CC(=[N+](C)C)C=C2)c2ccc(N(C)C)cc2)cc1.[Cl-] [Crystal Violet] + CC(C)C[C@H](NC(=O)[C@H](CCc1ccccc1)NC(=O)CN1CCOCC1)C(=O)N[C@@H](Cc1ccccc1)C(=O)N[C@@H](CC(C)C)C(=O)[C@@]1(C)CO1 [Carfilzomib] | 68 | 32.3 |
| CN1CCN(CCOc2cc(OC3CCOCC3)c3c(Nc4c(Cl)ccc5c4OCO5)ncnc3c2)CC1 [Saracatinib (AZD0530)] + CC(C)C[C@H](NC(=O)[C@H](CCc1ccccc1)NC(=O)CN1CCOCC1)C(=O)N[C@@H](Cc1ccccc1)C(=O)N[C@@H](CC(C)C)C(=O)[C@@]1(C)CO1 [Carfilzomib] | 66.1 | 39.3 |
| C=C1C(=CC=C2CCCC3(C)C2CCC3C(C)C=CC(C)C(C)C)CC(O)CC1O (stereo not given) [Doxercalciferol] + CC(C)C[C@H](NC(=O)[C@H](CCc1ccccc1)NC(=O)CN1CCOCC1)C(=O)N[C@@H](Cc1ccccc1)C(=O)N[C@@H](CC(C)C)C(=O)[C@@]1(C)CO1 [Carfilzomib] | 67 | 44 |
| C#Cc1cccc(Nc2ncnc3cc(OCCOC)c(OCCOC)cc23)c1 [Erlotinib] + CC(C)C[C@H](NC(=O)[C@H](CCc1ccccc1)NC(=O)CN1CCOCC1)C(=O)N[C@@H](Cc1ccccc1)C(=O)N[C@@H](CC(C)C)C(=O)[C@@]1(C)CO1 [Carfilzomib] | 66.8 | 49.1 |
| COc1cc2nccc(Oc3ccc(NC(=O)Nc4cc(C)on4)c(Cl)c3)c2cc1OC [Tivozanib (AV-951)] + CC(C)C[C@H](NC(=O)[C@H](CCc1ccccc1)NC(=O)CN1CCOCC1)C(=O)N[C@@H](Cc1ccccc1)C(=O)N[C@@H](CC(C)C)C(=O)[C@@]1(C)CO1 [Carfilzomib] | 97.5 | 48.9 |
| Cc1cc(Nc2ncc(Cl)c(Nc3ccccc3S(=O)(=O)C(C)C)n2)c(OC(C)C)cc1C1CCNCC1 + CC(C)C[C@H](NC(=O)[C@H](CCc1ccccc1)NC(=O)CN1CCOCC1)C(=O)N[C@@H](Cc1ccccc1)C(=O)N[C@@H](CC(C)C)C(=O)[C@@]1(C)CO1 [Carfilzomib] | 81.5 | 31.4 |
| CC(C)C(=O)OCC(=O)[C@@]12O[C@H](C3CCCCC3)O[C@@H]1C[C@H]1[C@@H]3CCC4=CC(=O)C=C[C@]4(C)[C@H]3[C@@H](O)C[C@@]12C [Ciclesonide] + CC(C)C[C@H](NC(=O)[C@H](CCc1ccccc1)NC(=O)CN1CCOCC1)C(=O)N[C@@H](Cc1ccccc1)C(=O)N[C@@H](CC(C)C)C(=O)[C@@]1(C)CO1 [Carfilzomib] | 108 | 88.6 |
| Clc1ccc(COC(Cn2ccnc2)c2ccc(Cl)cc2Cl)c(Cl)c1.O=[N+]([O-])O (stereo not given) [Miconazole Nitrate] + CC(C)C[C@H](NC(=O)[C@H](CCc1ccccc1)NC(=O)CN1CCOCC1)C(=O)N[C@@H](Cc1ccccc1)C(=O)N[C@@H](CC(C)C)C(=O)[C@@]1(C)CO1 [Carfilzomib] | 87.1 | 59.3 |
| Clc1ccc(CSC(Cn2ccnc2)c2ccc(Cl)cc2Cl)cc1.O=[N+]([O-])O (stereo not given) [Sulconazole Nitrate] + CC(C)C[C@H](NC(=O)[C@H](CCc1ccccc1)NC(=O)CN1CCOCC1)C(=O)N[C@@H](Cc1ccccc1)C(=O)N[C@@H](CC(C)C)C(=O)[C@@]1(C)CO1 [Carfilzomib] | 93.5 | 62.1 |
| CCN(CC)CCCC(C)Nc1ccnc2cc(Cl)ccc12.O=P(O)(O)O.O=P(O)(O)O (stereo not given) [Chloroquine diphosphate] + CC(C)C[C@H](NC(=O)[C@H](CCc1ccccc1)NC(=O)CN1CCOCC1)C(=O)N[C@@H](Cc1ccccc1)C(=O)N[C@@H](CC(C)C)C(=O)[C@@]1(C)CO1 [Carfilzomib] | 64 | 52.9 |
| CC(C)(C)c1ccc(C(O)CCCN2CCC(C(O)(c3ccccc3)c3ccccc3)CC2)cc1 (stereo not given) [Terfenadine] + CC(C)C[C@H](NC(=O)[C@H](CCc1ccccc1)NC(=O)CN1CCOCC1)C(=O)N[C@@H](Cc1ccccc1)C(=O)N[C@@H](CC(C)C)C(=O)[C@@]1(C)CO1 [Carfilzomib] | 77.1 | 64.9 |
| CN1CCC(COc2cnc(-c3cccc(Cn4nc(-c5cccc(C#N)c5)ccc4=O)c3)nc2)CC1 + CC(C)C[C@H](NC(=O)[C@H](CCc1ccccc1)NC(=O)CN1CCOCC1)C(=O)N[C@@H](Cc1ccccc1)C(=O)N[C@@H](CC(C)C)C(=O)[C@@]1(C)CO1 [Carfilzomib] | 80.4 | 57 |
| CO[C@H]1C[C@@H]2CC[C@@H](C)[C@@](O)(O2)C(=O)C(=O)N2CCCC[C@H]2C(=O)O[C@H]([C@H](C)C[C@@H]2CC[C@@H](O)[C@H](OC)C2)CC(=O)[C@H](C)/C=C(\C)[C@@H](O)[C@@H](OC)C(=O)[C@H](C)C[C@H](C)/C=C/C=C/C=C/1C [Rapamycin (Sirolimus)] + CC(C)C[C@H](NC(=O)[C@H](CCc1ccccc1)NC(=O)CN1CCOCC1)C(=O)N[C@@H](Cc1ccccc1)C(=O)N[C@@H](CC(C)C)C(=O)[C@@]1(C)CO1 [Carfilzomib] | 68.3 | 49.1 |
| Cl.O.O=C1Cc2cc(CCN3CCN(c4nsc5ccccc45)CC3)c(Cl)cc2N1 [Ziprasidone hydrochloride monohydrate] + CC(C)C[C@H](NC(=O)[C@H](CCc1ccccc1)NC(=O)CN1CCOCC1)C(=O)N[C@@H](Cc1ccccc1)C(=O)N[C@@H](CC(C)C)C(=O)[C@@]1(C)CO1 [Carfilzomib] | 79.6 | 64.2 |
| Clc1ccc(C(Cn2ccnc2)OCc2c(Cl)cccc2Cl)c(Cl)c1.O=[N+]([O-])O (stereo not given) [Isoconazole nitrate] + CC(C)C[C@H](NC(=O)[C@H](CCc1ccccc1)NC(=O)CN1CCOCC1)C(=O)N[C@@H](Cc1ccccc1)C(=O)N[C@@H](CC(C)C)C(=O)[C@@]1(C)CO1 [Carfilzomib] | 92.6 | 61.5 |
